From PubChem BioAssay AID624352 (Sanford-Burnham Center for Chemical Genomics, 2012)
Screen size: about 360,000 compounds; about 2,600 (0.72%) were called active.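 How the source made its calls: active means inhibition of the luminescence signal of 40% or more relative to plate controls, in a single-dose primary screen at 18.75 µM; inactive means the rest.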 For the sample, actives were picked, then their nearest neighbours and some compounds at random.

Experiment: blockers of HIF-2a driven luciferase – luminescence, 786-0 RCC cells, primary screen (AID 624352)
Details: 786-0 RCC cells HIF-2a reporter, overnight, at 18.8 µM, stronger effect = higher value

Row | SMILES | inhibition
1 | COc1ccc(C(=O)/C=C/c2ccc(-c3ccccc3)cc2)cc1CSCC(=O)O | 67.7% (active)
2 | O=C(CS(=O)(=O)Cc1ccccc1)Nc1cccnc1 | -1.93% (inactive)
3 | S=C(c1ccc(-c2ccccc2)o1)N1CCCCC1 | -291% (inactive)
4 | COc1ccc(Nc2ncnc3ccc(Br)cc23)c(OC)c1 | 75.3% (active)
5 | CCOc1ccc(CNC(=O)C2CCCN(c3nnc(C)c4c(C)n(-c5ccccc5)nc34)C2)cc1 (stereo not given) | 40.7% (active)
6 | COc1ccc(C2/C=C\CN(CC(C)C)CC(=O)N2Cc2ccc(F)cc2)cc1 (stereo not given) | 4.31% (inactive)
7 | O=C(CN1CCN(c2ccccn2)CC1)NCc1cccs1 | 4.32% (inactive)
8 | CC(=O)c1cccc(-c2ccc(CN3C(CC(C)C)C(=O)N(Cc4cn(CC5CCCCC5)nn4)CCS3(=O)=O)cc2)c1 (stereo not given) | 4.21% (inactive)
9 | COC(=O)c1c(NC(=O)CCN2CCOCC2)sc2c1CCCC2 | 5.82% (inactive)
10 | CCn1cc(CNC(=O)c2cc([N+](=O)[O-])c(C)c([N+](=O)[O-])c2)cn1 | 8.39% (inactive)
11 | Cc1ccccc1C(CC(=O)c1cccs1)C(C#N)C#N (stereo not given) | 59.7% (active)
12 | O=C(CCl)Nc1cccc(CP(=O)(c2ccccc2)c2ccccc2)c1 | 44.2% (active)
13 | CCN(Cc1ccccc1)C(=O)CN1C(=S)NC(C)(C)CC1C (stereo not given) | 4.59% (inactive)
14 | COc1ccccc1-c1nc(C(F)(F)F)c(OC)o1 | 4.93% (inactive)
15 | COC(=O)c1ccc(OC(=O)c2cnccn2)cc1 | 17.4% (inactive)
16 | COc1ccccc1CN(C)c1nnnn1-c1ccccc1 | 15.6% (inactive)
17 | CCOCCc1c(O)nc(SCC(=O)NCc2ccco2)[nH]c1=O | 11% (inactive)
18 | Cc1cc(NS(=O)(=O)c2ccc(NC(=S)NC(=O)c3ccc(F)cc3Cl)cc2)no1 | 21.4% (inactive)
19 | CCc1ccccc1NC(=O)/C(=C/c1ccccc1)c1ccccc1 | 2.55% (inactive)
20 | COc1cc2c(cc1OC)CC1(CCCCC1)N=C2 | 10.1% (inactive)
21 | CS(=O)(=O)N(Cc1ccc(Cl)cc1)c1ccc(C(=O)NCCSCc2ccco2)cc1 | 43.2% (active)
22 | Cc1nn(-c2ccccc2)c(=O)c2noc(C)c12 | 3.29% (inactive)
23 | CCc1ccccc1N(CC(=O)NCCSCc1ccco1)S(C)(=O)=O | 11.4% (inactive)

Row | SMILES | inhibition
24 | COC(=O)c1ccc(COC(=O)c2cnccn2)cc1 | 9.27% (inactive)
25 | COc1ccc(/C=C2/SC(=O)N(CCCCCC(=O)Nc3ccccc3C(=O)O)C2=S)cc1 | 84.2% (active)
26 | NC(c1csc(NC(=O)Nc2ccccc2Oc2ccccc2)n1)c1ccccc1Cl (stereo not given) | 24.3% (inactive)
27 | Cc1nnc(NC(=O)CSc2nccn2-c2cccc(C)c2C)s1 | 7.22% (inactive)
28 | Fc1ccc2c(c1)C(c1cccnc1)=NNC(c1cccs1)=N2 | 0.189% (inactive)
29 | Brc1ccc(CN2CC[C@H]3C=CCc4cccc(c43)C2)cc1 | 11.8% (inactive)
30 | OCCCNC(c1ccccc1)c1ccc(O)cc1 (stereo not given) | 1.29% (inactive)
31 | COc1ccc(CNC(=O)COc2ccccc2C(=O)c2cnn(-c3ccccc3)c2)cc1OC | -184% (inactive)
32 | Cc1ccc(OCC(=O)NC(C)c2ccccc2)c([N+](=O)[O-])n1 (stereo not given) | 17.9% (inactive)
33 | Cc1cc(NC(=O)COc2ccccc2C#N)no1 | -198% (inactive)
34 | OCCC#Cc1ccc(N2C(c3ccsc3)=Cc3ccc(F)cc3C2c2c[nH]c3ccccc23)cc1 (stereo not given) | -21.5% (inactive)
35 | O=C(Nc1ccccc1Cl)/C(Cl)=C(\Cl)S(=O)c1ccccc1 (stereo not given) | 95.4% (active)
36 | O=C(CN1C(=O)/C(=C\c2ccc(C(F)(F)F)cc2)Sc2ccccc21)NCc1ccco1 | -23.3% (inactive)
37 | NC(=O)c1cc(S(=O)(=O)N2CCCC2)ccc1OCc1ccc(F)cc1 | 24% (inactive)
38 | Cc1ccc(S(=O)(=O)N(C)CC(=O)N2CCc3ccccc32)cc1 | -0.159% (inactive)
39 | C[C@@H](NC(=O)[C@@H]1Cc2ccccc2CN1)C(=O)NC1CCCC1 | -3.06% (inactive)
40 | CC1(C(=O)NS(=O)(=O)c2cccc(OC(F)F)c2)CCN1C(=O)COc1ccc(Cl)cc1 (stereo not given) | 6.16% (inactive)
41 | Cc1ccc(N(Cc2ccccc2O)C(=O)c2ccccc2F)cc1 | 16.1% (inactive)
42 | C=CCOc1ccc(C(=O)Nc2ccccc2C(=O)N2CCCC2)cc1 | -0.109% (inactive)
43 | Cc1ccc(Cl)c(OCC(=O)NN2CCN(C)CC2)c1 | 13.6% (inactive)
44 | O=C(CNC(=O)c1cc(S(=O)(=O)N2CCOCC2)ccc1N1CCCC1)Nc1ccc(F)c(F)c1 | 3.34% (inactive)
45 | CCOC(=O)CNc1nc(Cl)nc(Nc2ccc(OC)cc2OC)n1 | 12.9% (inactive)
46 | COc1cc(C(=O)NCc2nnc(SCC(=O)c3ccc(Cl)cc3)o2)cc(OC)c1OC | 5.32% (inactive)

Row | SMILES | inhibition
47 | Cc1[nH]c2ccccc2c1C(=O)c1cc([C@H](NC(=O)OC(C)(C)C)C(C)C)sc1N | 2.29% (inactive)
48 | COc1ccc(-c2nc3c(s2)CCc2onc(-c4ccc(OC)cc4)c2-3)cc1 | -8.84% (inactive)
49 | COc1ccc(C(=O)Nc2ccccc2C(=O)N/N=C/c2ccc(O)c(OC)c2)cc1 | 69.5% (active)
50 | CC(C)(C)C1CCC(C(=O)Nc2cccnc2)CC1 (stereo not given) | 10% (inactive)
51 | Cc1cccc(C(=O)OC(C)C(=O)NC2CCCc3ccccc32)c1O (stereo not given) | 3.74% (inactive)
52 | COc1ccc(C(=O)COC(=O)CN2C(=O)C3CC=CCC3C2=O)c(OC)c1 (stereo not given) | -7.43% (inactive)
53 | CC(C)COc1ccc(C(=O)NNC(=O)CCC(=O)c2cccs2)cc1 | -5.7% (inactive)
54 | O=C(NCc1cccnc1)C12CC3CC(CC(C3)C1)C2 | 21.4% (inactive)
55 | O=C(NC(=S)N1CCN(Cc2ccccc2)CC1)c1ccccc1 | 3.06% (inactive)
56 | Cc1ccc(NC(=O)CCCNC(=O)c2ccc(Cl)cc2)cc1S(=O)(=O)N1CCOCC1 | 5.62% (inactive)
57 | CCN(CC)CC(=O)Nc1nn(-c2ccccc2)nc1C(N)=O | 4.53% (inactive)
58 | Cc1cccc(-n2ncc(Cl)c(Cl)c2=O)c1 | 84.5% (active)
59 | Nc1cccc(OCCCCCOc2cccc(N)c2)c1 | -55.8% (inactive)
60 | CCc1ccc(CNC(=O)C2CC(=O)N(CCc3ccc(C)cc3)C2)cc1 (stereo not given) | -8.53% (inactive)
61 | O=C(Cc1ccc(Cl)cc1)NCc1nc(-c2ccccc2)no1 | 8.68% (inactive)
62 | O=c1onc(-c2c(F)cccc2F)n1-c1ccccc1Cl | 11.8% (inactive)
63 | COc1ccc(Br)cc1S(=O)(=O)N1CCN=C1C | 13.2% (inactive)
64 | O=C(CCc1nnc2ccc(NCc3ccco3)nn12)Nc1cc(F)ccc1F | -0.521% (inactive)
65 | c1ccc(-n2cccc2)c(N2CCCCC2)c1 | 13.2% (inactive)
66 | COc1cc(C(=O)OCC(=O)NC(C)CCc2ccccc2)cc(OC)c1OC (stereo not given) | 26.2% (inactive)
67 | Cc1cccc(C)c1NC(=O)CNC(=O)c1c(C)nn(-c2ccccc2)c1C | 0.612% (inactive)
68 | O=C(CNCc1ccco1)Nc1cc(S(=O)(=O)N2CCOCC2)ccc1N1CCCC1 | 12.6% (inactive)
69 | COc1cc(SC)ccc1C(=O)Nc1nc(C)cs1 | 77.6% (active)

Row | SMILES | inhibition
70 | CCc1cc(=O)oc2c(C)c(OCC(=O)N3CC[C@@]4(O)CCCC[C@H]4C3)ccc12 | -4.19% (inactive)
71 | COc1cc(C(O)c2nc(-c3cccc(C(=O)O)c3)cs2)ccc1F (stereo not given) | -9.8% (inactive)
72 | O=C(/C=C(O)/C=C/c1ccc(O)cc1)/C=C/c1ccc(O)cc1 | -18.9% (inactive)
73 | CC(C)Cn1cnc2c(SCc3ccc(Cl)cc3)nc(N)nc21 | -109% (inactive)
74 | O=C(CCN1C(=O)c2ccccc2C1=O)Nc1ccncc1 | 13.6% (inactive)
75 | CC[C@]1(c2ccccc2OC)C(=O)N(C(=O)OC)N1C(=O)OC | 18.5% (inactive)
76 | CCN1CCN(C(=O)C2CCN(S(=O)(=O)c3cc(Cl)ccc3Cl)CC2)CC1 | 6.56% (inactive)
77 | CCCNC(=O)c1ccccc1NC(=O)CSCc1ccc(OC)cc1 | 19% (inactive)
78 | Cc1cc(-c2n[nH]c(=S)n2/N=C/C(Br)=C/c2ccccc2)n[nH]1 | 87% (active)
79 | CC(=O)N(CN1C(=O)C2C3C=CC(C3)C2C1=O)c1cccc(Cl)c1 (stereo not given) | 9.8% (inactive)
80 | OC(c1cc(Cl)cc(Cl)c1)c1ncc(-c2ccccc2C(F)(F)F)[nH]1 (stereo not given) | 14.7% (inactive)
81 | CCN(CC)CCOc1ccc2c(c1)C(=NNC(=O)c1ccccn1)c1cc(OCCN(CC)CC)ccc1-2 | 13.8% (inactive)
82 | O=C1/C(=C\c2ccc([N+](=O)[O-])cc2)CS(=O)(=O)C/C1=C/c1ccc([N+](=O)[O-])cc1 | 92.6% (active)
83 | O=C(O)CC(SCC(=O)Nc1ccc(Br)cc1)C(=O)O (stereo not given) | 2.54% (inactive)
84 | COc1ccc(CC(N)c2csc(NC(=O)NC(c3ccccc3)c3ccccc3)n2)cc1 (stereo not given) | 4.75% (inactive)
85 | CC(C)(C)c1ccc(Oc2ccc(N)cc2)cc1 | 94.1% (active)
86 | Cc1c(CCC(=O)O)c(=O)oc2cc3occ(-c4ccccc4)c3cc12 | 63.2% (active)
87 | COc1ccc2nc(-c3ccccn3)ccc2c1 | -77.1% (inactive)
88 | CC(C)Cc1ccc(C(C)C(=N)N)cc1 (stereo not given) | 25.6% (inactive)
89 | CCOCCCN(C(=O)Cn1nnc(-c2ccc(OC)c(OC)c2)n1)C(CC)C(=O)NC1CCCC1 (stereo not given) | 18.1% (inactive)
90 | COCCN(C(=O)CCC(=O)Nc1nccs1)C(C(=O)NC(C)(C)C)c1ccc(Cl)cc1 (stereo not given) | 5.58% (inactive)
